A short description of assay [1]: viability loss in pontine glioma line – cell-based, SU-DIPG-XXV, MIPE5.0, CellTiter-Glo, qHTS, dose response (AID 1347065).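 Further: cells exposed to compound for 48 hours before ATP readout.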 The settings on record: CellTiter-Glo ATP luminescence. (In general: In ATP-based viability assays light output follows the ATP content of the culture.)
Assay [2] is described as follows: SU-DIPG-XXV glioma cell viability, MIPE5.0 library, qHTS (AID 1347068; cut-off not given, nearly all actives have IC50 up to about 30 µM;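 on IC50: cells exposed to compound for 48 hours before viability readout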).
Assay [3] is described as follows: JHH-DIPG-1 glioma cell viability, MIPE5.0 library, CellTiter-Glo luminescence, qHTS (AID 1347067).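 Further: cells exposed to compound for 48 hours before readout.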 The settings on record: JHH-DIPG-1 glioma viability, CellTiter-Glo ATP luminescence.
Assay [4] is described as follows: SU-DIPG-VI glioma cell viability, MIPE4.0 library, CellTiter-Glo luminescence, qHTS (AID 1347066; cut-off not given, nearly all actives have AC50 up to about 30 µM;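 further: cells exposed to compound for 48 hours before readout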). The settings on record: CellTiter-Glo ATP luminescence.

The structures appear in SMILES notation. Records with an inconclusive call do not appear. The source made the active and inactive calls. Unless noted, cut-off not given; nearly all actives show AC50 up to about 26 µM.

The record followed here is PubChem BioAssay.

The AC50 is the midpoint of the concentration-response curve, whichever way the signal moves. One may read the IC50 as the concentration that inhibits the measured activity by half.

Consider `Cc1cccc(-c2[nH]c(CNc3ccccc3F)nc2-c2ccc3ncnn3c2)n1`, for which the compound was classed as inactive in assay [1] and in assay [2].

Turning to `O=c1c(-n2ccnn2)c[nH]n1-c1cc(N2CCOCC2)ncn1`, in assay [1], the concentration at half-maximal activity (AC50) is 20.9 µM (active). In addition, in assay [3], the result was inactive.

As for `Cc1ccc(NC(=O)c2ccc(CN3CCNCC3)cc2)cc1Nc1nccc(-c2cccnc2)n1`, the AC50 in assay [1] was 23.5 µM (active). The compound was called inactive in assay [3] and in assay [2].

As for `Cc1cc(Nc2ncnc3ccc(NC4=NC(C)(C)CO4)cc23)ccc1Oc1ccn2ncnc2c1`, the AC50 in assay [1] was 14.8 µM (active). The result in assay [2] was inactive.

With `CCCN(CCC)C(=O)C1=Cc2ccc(-c3ccc(C(=O)N4CCCC4)cc3)cc2N=C(N)C1`, the AC50 in assay [1] is 20.9 µM (active); in assay [3] it was 23.5 µM (active). The outcome in assay [2] was inactive.

Consider `Clc1cc2c(NC3CCCC3)nnc(-c3ccncc3)c2cc1Cl`, for which the half-maximal activity concentration (AC50) in assay [1] was 23.5 µM (active). For the same compound, the call in assay [2] was inactive.

As for `CN1CC[C@@H](c2c(O)cc(O)c3c(=O)cc(-c4ccc(C(F)(F)F)cc4Cl)oc23)[C@@H]1CO`, the half-maximal activity concentration (AC50) in assay [1] was 23.5 µM (active). The result in assay [3] was inactive.

As to `C=CC(=O)Nc1ccc(F)c(-c2ncnc3[nH]cc(C(=O)OCC)c23)c1`, the concentration at half-maximal activity (AC50) in assay [1] and in assay [3] was 18.6 µM (active) in each case.

For `CC(C)(CNC(=O)c1cccc(-c2noc(C(F)(F)F)n2)c1)c1coc(-c2ccccc2)n1`, in assay [1], the half-maximal activity concentration (AC50) was 20.9 µM (active). For the same compound, in assay [2], the result was inactive.

Turning to `O=C1CSC(=O)N1C(CCc1ccncc1)COc1ccc(-c2cccc([N+](=O)[O-])c2)cc1` (centres undefined), the AC50 in assay [1] and in assay [3] was 18.6 µM (active) in each case.

Regarding `CCNCc1nc2c(N)nc3ccccc3c2n1CC(C)(C)O`, the compound was called inactive in assay [1], in assay [3] and in assay [2].

For the compound `CN(C)CCCOc1ccc(-c2ccc3ncc4c(c3c2)n(C2CCOCC2)c(=O)n4C)cn1`, in assay [1], the half-maximal activity concentration (AC50) was 5.74 µM (active). In addition, the compound was classed as inactive in assay [3].

As for `Cc1nc(C)c(CN2CCN(C(c3ccc(F)cc3)c3ccc(F)cc3)CC2)nc1C`, the concentration at half-maximal activity (AC50) in assay [1] was 23.5 µM (active). Also, the result in assay [3] and in assay [2] was inactive.

Turning to `c1ccc(-c2ccc(CNc3nc(-c4ccccn4)nnc3-c3ccccc3)cc2)cc1`, the AC50 is 3.32 µM (active) in assay [1] and 10.5 µM (active) in assay [3]. Further, in assay [2], the 50% inhibitory concentration (IC50) was 2.95 µM (active).

`Cc1nc(-c2cccnc2)sc1C(=O)Nc1ccccc1-c1cn2c(CN3CCOCC3)csc2n1`: the compound was classed as inactive in assay [1] and in assay [2].

`CN1CCN(C(=O)c2ccc(-c3ccc4c(C=O)c(O)ccc4c3)s2)CC1`: the concentration at half-maximal activity (AC50) in assay [1] was 16.6 µM (active). Moreover, the call in assay [2] was inactive.

For the compound `COC(=O)C1C2CC3c4[nH]c5cc(OC)ccc5c4CCN3CC2CC(OC(=O)c2cc(OC)c(OC)c(OC)c2)C1OC` (centres undefined), the half-maximal activity concentration (AC50) in assay [1] is 20.9 µM (active); in assay [3] it was 23.5 µM (active). In addition, the outcome in assay [2] was inactive.

Regarding `CCOCOC[C@H](C[C@H](C)C(=O)NO)NC(=O)c1ccc(Oc2ccccc2)cc1`, the call in assay [1], in assay [3] and in assay [2] was inactive.

For the compound `COc1cc(N2CCN(C)CC2)ccc1Nc1ncc2c(n1)N(C)c1ccccc1C(=O)N2`, in assay [1], the AC50 was 20.9 µM (active). In assay [2], the outcome was inactive.

As to `CN1CCN(CCCNc2ncc(Cl)c(-c3cc4c(C(=O)NC5CC5)cccc4s3)n2)CC1`, the AC50 in assay [1] is 23.5 µM (active). In addition, the call in assay [2] was inactive.

For the compound `FC(F)(F)c1ccc(Nc2nc3ccc(Oc4ccnc(-c5ncc(C(F)(F)F)[nH]5)c4)cc3[nH]2)cc1`, the AC50 in assay [4] was 20.9 µM (active).

Turning to `O=C(Nc1cccnc1)c1cc(-c2ccnc(F)c2)ccc1OCc1ccccc1`, in assay [3], the AC50 was 18.6 µM (active).

Take `CS(=O)(=O)c1ccc(-c2cnc(NCc3ccco3)n3cnnc23)cc1`: in assay [3], the half-maximal activity concentration (AC50) was 20.9 µM (active).

Regarding `COCCOc1ccc(N2CCN(CCn3ncc4c3nc(N)n3nc(-c5ccco5)nc43)CC2)cc1`, the call in assay [3] and in assay [2] was inactive.

Take `COC1CC(C(=O)c2ccc3c(N)ncc(-c4ccc(-c5cnn(C)c5)cc4)c3n2)C1` (centres undefined): the call in assay [3] and in assay [2] was inactive.

Take `CC(C)C[C@H](NC(=O)[C@H](Cc1ccccc1)NC(=O)OCc1ccccc1)C(=O)C=O`: in assay [3], the outcome was inactive.

Regarding `NC(=O)c1nnn(Cc2cc(Cl)c(C(=O)c3ccc(Cl)cc3)c(Cl)c2)c1N`, the AC50 in assay [4] is 18.7 µM (active).

As to `Cc1ccc2cc(-c3c(C)ccc(C(=O)c4c(-c5ccccc5)n(C)n(-c5ccccc5)c4=O)c3N)ccc2n1`, the compound was called inactive in assay [3] and in assay [2].

As to `Cn1c(NC[C@@H](N)Cc2ccccc2)nc(-c2ccncc2)c(-c2ccc3ccccc3c2)c1=O`, the call in assay [2] was inactive.
